Inconclusive results are not listed. Where a call stands in place of a potency, no number is given. Unmarked numbers belong to inactive results. Activity calls are given as the source filed them. Calls come from the whole dose curve; as a rule, active = well fitted cell-killing curve with a large enough effect in the repeat runs; inconclusive = weak or mixed curves, or effect the other way; inactive = flat fitted curve, though single readings scatter.
How the values were obtained:
[1] = cAMP Responsive Elements (CRE) small molecule antagonists, cell-based qHTS assay: qHTS cell viability counter screen (AID 2060913); note: nearly all actives have a fitted effect of over 40% in size
How it was run: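 CRE-bla HEK293T cells were seeded in assay medium with 10% dialyzed FBS, incubated 18 hrs at 37 C, then exposed to compounds plus 0.25 uM final NKH477 for 3 hrs. Viability was read by CellTiter-Glo luminescence after 30 min, in the same wells.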

[2] = cAMP Responsive Elements (CRE) small molecule agonists, cell-based qHTS assay: qHTS cell viability counter screen (AID 2060914);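 note: viability read after 3 h of compound exposure; nearly all actives have a fitted effect of over 50% in size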
How it was run: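 HEK 293T CRE-bla; DMEM + 10% dialyzed FBS, 25 mM HEPES; 18 h pre-incubation; compound 3 h, 37 °C/5% CO2; CellTiter-Glo added after reporter read; luminescence after 30 min RT.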
Potency is the fitted concentration of half-maximal effect.

SMILES | Potency [1] | Potency [2] | viability change, negative = cytotoxic [1] | activity change, negative = cytotoxicity [2]
CCc1cccc(CC)c1N | inactive | inactive |  | 
Cc1ccc(Nc2c(F)cccc2Cl)c(CC(=O)O)c1 | inactive | inactive |  | 
CC(=O)c1cc(C)oc1C | inactive | inactive |  | 
CC(C)OC(=O)C(C(=O)OC(C)C)=C1SC=CS1 | inactive | inactive |  | 
COC(=O)CC(C)=O | inactive | inactive |  | 
Cc1occc(=O)c1OC(=O)C(C)C | inactive | inactive |  | 
C=CC(=O)OCC(CO)(COCC(COC(=O)C=C)(COC(=O)C=C)COC(=O)C=C)COC(=O)C=C | 30.3 µM (active) | 42.7 µM (active) |  | 
CCCCC/C=C/CC(=O)OC | inactive | inactive |  | 
Cc1cc(C(C)(C)C)c(O)c(C(C)(C)C)c1 | inactive | inactive |  | 
Nc1c(NC/C=C\COc2cc(CN3CCCCC3)ccn2)c(=O)c1=O |  |  | -0.847% [at 18.9 µM] | 0.246% [at 18.9 µM]
CC(C)(c1ccccc1)c1ccccc1 | inactive | inactive |  | 
CCCCCCCCCCCl | inactive | inactive |  | 
C=CCCCCCCCCO | inactive | inactive |  | 
COCc1nnc(-c2ccc[n+]([O-])c2)n1-c1c(Cl)c(Cl)cc2[nH]c(=O)c(=O)[nH]c12 | inactive | inactive |  | 
CCCCNS(=O)(=O)c1ccccc1 | inactive | inactive |  | 
CCCCC1=NC2(CCCC2)C(=O)N1Cc1ccc(-c2ccccc2-c2nn[nH]n2)cc1 | inactive | inactive |  | 
COC(=O)CCCCC(=O)O | inactive | inactive |  | 
OC(CCN1CCCCC1)(c1ccccc1)C1CCCCC1 (stereo not given) | inactive | inactive |  | 
CCCCCCCCOC(C)=O | inactive | inactive |  | 
O=CC1CC=CCC1 (stereo not given) | inactive | inactive |  | 
CC(C)N(C)C | inactive | inactive |  | 
NS(=O)(=O)c1cc(C(=O)O)c(NCc2ccco2)cc1Cl | inactive | inactive |  | 

SMILES | Potency [1] | Potency [2] | viability change, negative = cytotoxic [1] | activity change, negative = cytotoxicity [2]
NC(=O)N/N=C/c1ccc([N+](=O)[O-])o1 | inactive | inactive |  | 
CCCCCCCCCCCCN1CCCCCC1=O | inactive | inactive |  | 
OC(CN1CCC(Cc2ccc(F)cc2)CC1)c1ccc(Cl)cc1 (stereo not given) | inactive | inactive |  | 
CCCC(=O)C(=O)O | inactive | inactive |  | 
CCOC(=O)CCC(C)=O | inactive | inactive |  | 
CCOC(=O)C1=NN(c2ccc(Cl)cc2Cl)C(C)(C(=O)OCC)C1 (stereo not given) | inactive | inactive |  | 
N[C@@H](CCC(=O)Nc1ccc([N+](=O)[O-])cc1)C(=O)O | inactive | inactive |  | 
CCCCCCCC/C=C\CCCCCCCCOCCO | 79.4 µM (active) | 63.1 µM (active) |  | 
OCC1CCCO1 (stereo not given) | inactive | inactive |  | 
OCCCCCCCl | inactive | inactive |  | 
CC1=CC(=O)CCC1 | inactive | inactive |  | 
Cc1oc(-c2ccccc2)nc1CCC(=O)c1ccc(CC2SC(=O)NC2=O)cc1 (stereo not given) | inactive | inactive |  | 
O=C(/C=C/c1ccccc1)OCCc1ccccc1 | inactive | inactive |  | 
O=C(O)c1ccc(O)cc1 | inactive | inactive |  | 
CCCCOCC(C)OCC(C)O (stereo not given) | inactive | inactive |  | 
O=C(CCN1CCC(c2ccccc2)C1)c1ccc2c(c1)OCCO2 (stereo not given) | inactive | inactive |  | 
Nc1nc(N)c2nc(-c3ccccc3)c(N)nc2n1 | inactive | inactive |  | 
OC[C@]1(O)OC[C@@H](O)[C@H](O)[C@@H]1O | inactive | inactive |  | 
CC(C)C(=O)Nc1cccc(C2CN3CCSC3=N2)c1 (stereo not given) | inactive | inactive |  | 
Nc1c(S(=O)(=O)O)cc(Br)c2c1C(=O)c1ccccc1C2=O | inactive | inactive |  | 
CNC(=O)c1c(I)c(NC(C)=O)c(I)c(C(=O)O)c1I | inactive | inactive |  | 
C[Si]1(C)O[Si](C)(C)O[Si](C)(C)O1 | inactive | inactive |  | 

SMILES | Potency [1] | Potency [2] | viability change, negative = cytotoxic [1] | activity change, negative = cytotoxicity [2]
c1ccc(CC2=NCCN2)cc1 | inactive | inactive |  | 
Cc1ccc([N+](=O)[O-])c(N)c1 | inactive | inactive |  | 
O=C[O][Al]([O]C=O)[O]C=O | inactive | inactive |  | 
Nc1cc([N+](=O)[O-])ccc1Cl | inactive | inactive |  | 
C[C@@H](O)[C@H](N)C(=O)O |  |  | -1.62% [at 18.9 µM] | -10.8% [at 18.9 µM]
O=S(=O)(c1ccccc1)c1ccc(Cl)cc1 | inactive | inactive |  | 
CC1=NN(c2ccc(C(=O)O)cc2)C(=O)C1 | inactive | inactive |  | 
CN(C)CCOC(C)(c1ccccc1)c1ccccn1 (stereo not given) | inactive | inactive |  | 
CCCCCCCCCCCCCCCCN(C)C |  |  | -5.89% [at 8.39 µM] | -12.8% [at 8.39 µM]
c1ccc2c(c1)-c1cccc3c1c-2cc1ccccc13 | inactive | inactive |  | 
CC(CN1CC(=O)NC(=O)C1)N1CC(=O)NC(=O)C1 (stereo not given) | inactive | inactive |  | 
NCCOCCO | inactive | inactive |  | 
CCC(C)(C)C(=O)O[C@H]1C[C@@H](C)C=C2C=C[C@H](C)[C@H](CC[C@@H]3C[C@@H](O)CC(=O)O3)[C@H]21 | inactive | inactive |  | 
COC(=O)[C@H]1[C@H]2C[C@@H]3c4[nH]c5cc(OC)ccc5c4CCN3C[C@H]2C[C@@H](OC(=O)/C=C/c2ccc(O)c(OC)c2)[C@@H]1OC | inactive | inactive |  | 
CC(C)(C)NCC(O)c1ccc(O)c(CO)c1 (stereo not given) | inactive | inactive |  | 
O=C(CCNNC(=O)c1ccncc1)NCc1ccccc1 | inactive | inactive |  | 
O=C(O)Cc1ccc(Cl)cc1Cl | inactive | inactive |  | 
CC(CC=O)CC(C)(C)C (stereo not given) | inactive | inactive |  | 
CCCCC(CC)CN1C(=O)C2C3C=CC(C3)C2C1=O (stereo not given) | inactive | inactive |  | 
CCCCCCCC/C=C\CCCCCCCC(N)=O | inactive | inactive |  | 
CC1(C)C(=O)N(Cl)C(=O)N1Br | inactive | inactive |  | 

Source: PubChem BioAssay (Tox21)
